In PubChem BioAssay AID1159580 (chemical genetic matrix, 2015):
In all, about 5,500 compounds went through this assay and about 2,000 (36%) were called active. Another 18% or so got no clear call; they are omitted. Cut-off read from the data, not from the text of the source: active = normalized growth mostly below about 0.91 (no sharp cut-off); inconclusive = no clear call, values can overlap the other calls; inactive = mostly above about 0.92. Some of the results follow.

Assay: chemical genetic growth profiling, strain panel (AID 1159580);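 note: tested at 20 µM; growth read once vehicle control cultures reached saturation at 30 °C; 1 = growth at the plate median or of vehicle wells; lower values mean less growth of the strain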
Settings: S. cerevisiae deletion strains, growth OD

Measured: normalized growth

O=C1OC(CN2CCOCC2)CN1/N=C\c1ccc([N+](=O)[O-])o1 (stereo not drawn)
inactive: locus YHR030C, strain SLT2, active compounds read low 0.93 | locus YHR079C, strain IRE1, active compounds read low 0.948 | locus YJL095W, strain BCK1, active compounds read low 0.952 | locus YJR066W, strain TOR1, active compounds read low 0.844 | locus YLR113W, strain HOG1, active compounds read low 1.03 | locus YNL183C, strain NPR1, active compounds read low 0.856 | locus YOR231W, strain MKK1, active compounds read low 0.931 | locus YPL256C, strain CLN2, active compounds read low 0.961
